Results: PubChem BioAssay (NCATS)
Results filed as inconclusive are left out. Where a call stands in place of a potency, no number is given. Calls of active or inactive are those of the source. Calls follow the shape of the dose curve; as a rule, active = well fitted inhibition curve with a large enough effect; inconclusive = small, poorly fitted or top-dose-only effect; inactive = flat fitted curve, though single readings scatter.

The molecules below were run on CP252 (assay: qHTS profiling for inhibitors of Plasmodium falciparum proliferation (AID 504749; also: nearly all actives have a fitted effect of over 60% in size)). Conditions: P. falciparum in erythrocytes, SYBR Green DNA, 72 h; series mostly up to 28.7 µM.
Summary of the method: (§1)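 P. falciparum-infected erythrocytes (0.3% parasitemia, 2.5% hematocrit) incubated with compound 72 h at 37 C, 5% CO2. Parasite DNA detected by SYBR Green after lysis, overnight at room temperature; normalised to 0.29 uM artemisinin and DMSO.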

SMILES	Potency
CCCCN(CCCC)CCCOC(=O)c1ccc(N)cc1	inactive
O=C1c2c(O)cccc2Cc2cccc(O)c21	inactive
CCCOC(=O)c1ccccc1	inactive
CC12CCC(CC1)C(C)(C)O2	inactive
CC(=O)Nc1ccc(/C=N/NC(N)=S)cc1	inactive
CC(C)(C)NCC(O)COc1ccc(NC(=O)NC2CCCCC2)cc1 (stereo not given)	inactive
O=C1OC(OC(=O)c2cccnc2Nc2cccc(C(F)(F)F)c2)c2ccccc21 (stereo not given)	inactive
O=C1NS(=O)(=O)c2ccccc21	inactive

Each molecule was assayed on CP256 in the same assay as above. Conditions: P. falciparum in erythrocytes, SYBR Green DNA, 72 h; series mostly up to 28.7 µM.
Summary of the method: as §1

SMILES	Potency
NC(=O)NNc1ccccc1	inactive
O=C(O)[C@@H]1CSCN1	inactive
COc1ccc2c(c1)C(=O)N(CCc1ccc(S(=O)(=O)NC(=O)NC3CCCCC3)cc1)C(=O)C2(C)C	inactive
CCCc1c(OCCCCc2nn[nH]n2)ccc(C(C)=O)c1O	inactive
CCn1cc(C(=O)O)c(=O)c2cnc(N3CCNCC3)nc21	inactive
O=C(O)COc1nn(Cc2ccccc2)c2ccccc12	inactive
O=C1O[C@H]([C@@H](O)CO)C(O)=C1O	inactive
O=S(=O)(O)c1cc(I)c(O)c2ncccc12	inactive
CC1=C(CC(=O)O)c2cc(F)ccc2/C1=C\c1ccc(S(C)=O)cc1 (stereo not given)	inactive
CCOC(=O)c1ccc(O)cc1	inactive
O=C(O)c1ccccn1	inactive
Cc1cc(O)cc2c1O[C@](C)(CCC[C@H](C)CCC[C@H](C)CCCC(C)C)CC2	inactive
NCC(=O)CCC(=O)O	inactive
CC(C)(C)C(=O)NCCCC(=O)O	inactive
COc1cc2[nH]c(=O)[nH]c(=O)c2cc1OC	inactive
CCC(=O)Nc1ccc(O)cc1	inactive

SMILES	Potency
COc1ccc(Cl)cc1C(=O)NCCc1ccc(S(=O)(=O)NC(=O)NC2CCCCC2)cc1	inactive
O=C1NC(=O)[C@@]2(CCOc3ccc(F)cc32)N1	inactive
O=Cc1ccccc1C=O	inactive
CC(O)CN(CCN(CC(C)O)CC(C)O)CC(C)O (stereo not given)	inactive
Cc1ccc(C(C)C)cc2c(C)ccc1-2	inactive
Nc1nc2c(ncn2CCC(CO)CO)c(=O)[nH]1	inactive
NCCNCCNCCN	inactive
CC1(C)OC(=O)NC1=O	inactive
CCCCN(CCCC)CCCOC(=O)c1ccc(N)cc1	inactive
O=C1c2c(O)cccc2Cc2cccc(O)c21	inactive
CCCOC(=O)c1ccccc1	inactive
CC12CCC(CC1)C(C)(C)O2	inactive
CC(=O)Nc1ccc(/C=N/NC(N)=S)cc1	inactive
CC(C)(C)NCC(O)COc1ccc(NC(=O)NC2CCCCC2)cc1 (stereo not given)	inactive
O=C1OC(OC(=O)c2cccnc2Nc2cccc(C(F)(F)F)c2)c2ccccc21 (stereo not given)	inactive
O=C1NS(=O)(=O)c2ccccc21	inactive

These molecules were tested on CP260 in the same assay as above. Conditions: P. falciparum in erythrocytes, SYBR Green DNA, 72 h; series mostly up to 28.7 µM.
Summary of the method: as §1

SMILES	Potency
NC(=O)NNc1ccccc1	inactive
O=C(O)[C@@H]1CSCN1	inactive
COc1ccc2c(c1)C(=O)N(CCc1ccc(S(=O)(=O)NC(=O)NC3CCCCC3)cc1)C(=O)C2(C)C	inactive
CCn1cc(C(=O)O)c(=O)c2cnc(N3CCNCC3)nc21	inactive
O=C(O)COc1nn(Cc2ccccc2)c2ccccc12	inactive
O=C1O[C@H]([C@@H](O)CO)C(O)=C1O	inactive
CC1=C(CC(=O)O)c2cc(F)ccc2/C1=C\c1ccc(S(C)=O)cc1 (stereo not given)	inactive
CCOC(=O)c1ccc(O)cc1	inactive
O=C(O)c1ccccn1	inactive
Cc1cc(O)cc2c1O[C@](C)(CCC[C@H](C)CCC[C@H](C)CCCC(C)C)CC2	inactive
NCC(=O)CCC(=O)O	inactive
COc1cc2[nH]c(=O)[nH]c(=O)c2cc1OC	inactive
CCC(=O)Nc1ccc(O)cc1	inactive
COc1ccc(Cl)cc1C(=O)NCCc1ccc(S(=O)(=O)NC(=O)NC2CCCCC2)cc1	inactive
O=C1NC(=O)[C@@]2(CCOc3ccc(F)cc32)N1	inactive
O=Cc1ccccc1C=O	inactive
CC(O)CN(CCN(CC(C)O)CC(C)O)CC(C)O (stereo not given)	inactive
Cc1ccc(C(C)C)cc2c(C)ccc1-2	inactive
Nc1nc2c(ncn2CCC(CO)CO)c(=O)[nH]1	inactive
NCCNCCNCCN	inactive
CCCCN(CCCC)CCCOC(=O)c1ccc(N)cc1	inactive
O=C1c2c(O)cccc2Cc2cccc(O)c21	inactive
CCCOC(=O)c1ccccc1	inactive
CC12CCC(CC1)C(C)(C)O2	inactive
CC(=O)Nc1ccc(/C=N/NC(N)=S)cc1	inactive
CC(C)(C)NCC(O)COc1ccc(NC(=O)NC2CCCCC2)cc1 (stereo not given)	inactive
O=C1OC(OC(=O)c2cccnc2Nc2cccc(C(F)(F)F)c2)c2ccccc21 (stereo not given)	inactive
O=C1NS(=O)(=O)c2ccccc21	inactive

Each molecule was assayed on CP262 in the same assay as above. Conditions: P. falciparum in erythrocytes, SYBR Green DNA, 72 h; series mostly up to 28.7 µM.
Summary of the method: as §1

SMILES	Potency
NC(=O)NNc1ccccc1	inactive
O=C(O)[C@@H]1CSCN1	inactive
COc1ccc2c(c1)C(=O)N(CCc1ccc(S(=O)(=O)NC(=O)NC3CCCCC3)cc1)C(=O)C2(C)C	inactive
CCCc1c(OCCCCc2nn[nH]n2)ccc(C(C)=O)c1O	inactive
COc1ccc2[nH]c(S(=O)Cc3ncc(C)c(OC)c3C)nc2n1 (stereo not given)	inactive
CCn1cc(C(=O)O)c(=O)c2cnc(N3CCNCC3)nc21	inactive
O=C(O)COc1nn(Cc2ccccc2)c2ccccc12	inactive
O=C1O[C@H]([C@@H](O)CO)C(O)=C1O	inactive
O=S(=O)(O)c1cc(I)c(O)c2ncccc12	inactive
CC1=C(CC(=O)O)c2cc(F)ccc2/C1=C\c1ccc(S(C)=O)cc1 (stereo not given)	inactive
CCOC(=O)c1ccc(O)cc1	inactive
O=C(O)c1ccccn1	inactive
Cc1cc(O)cc2c1O[C@](C)(CCC[C@H](C)CCC[C@H](C)CCCC(C)C)CC2	inactive
NCC(=O)CCC(=O)O	inactive
CC(C)(C)C(=O)NCCCC(=O)O	inactive
COc1cc2[nH]c(=O)[nH]c(=O)c2cc1OC	inactive

SMILES	Potency
CCC(=O)Nc1ccc(O)cc1	inactive
COc1ccc(Cl)cc1C(=O)NCCc1ccc(S(=O)(=O)NC(=O)NC2CCCCC2)cc1	inactive
O=C1NC(=O)[C@@]2(CCOc3ccc(F)cc32)N1	inactive
O=Cc1ccccc1C=O	inactive
CC(O)CN(CCN(CC(C)O)CC(C)O)CC(C)O (stereo not given)	inactive
Cc1ccc(C(C)C)cc2c(C)ccc1-2	inactive
Nc1nc2c(ncn2CCC(CO)CO)c(=O)[nH]1	inactive
NCCNCCNCCN	inactive
CC1(C)OC(=O)NC1=O	inactive
CCCCN(CCCC)CCCOC(=O)c1ccc(N)cc1	inactive
O=C1c2c(O)cccc2Cc2cccc(O)c21	inactive
CC12CCC(CC1)C(C)(C)O2	inactive
CC(=O)Nc1ccc(/C=N/NC(N)=S)cc1	inactive
CC(C)(C)NCC(O)COc1ccc(NC(=O)NC2CCCCC2)cc1 (stereo not given)	inactive
O=C1OC(OC(=O)c2cccnc2Nc2cccc(C(F)(F)F)c2)c2ccccc21 (stereo not given)	inactive
O=C1NS(=O)(=O)c2ccccc21	inactive
